From PubChem BioAssay AID1159580 (chemical genetic matrix, 2015)
Values joined by “and” are separate entries in the source; they are usually repeats but may differ in a detail not shown here. Equal values may be shown once. Out of some 5,500 compounds screened, about 2,000 (36%) were called active. About 18% were inconclusive and are not listed. Cut-off read from the data, not from the text of the source: active = normalized growth mostly below about 0.91 (no sharp cut-off); inconclusive = no clear call, values can overlap the other calls; inactive = mostly above about 0.92. The list shows a part of the results.

Assay: chemical genetic growth profiling, strain panel (AID 1159580);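 note: tested at 20 µM; growth read once vehicle control cultures reached saturation at 30 °C; 1 = growth at the plate median or of vehicle wells; lower values mean less growth of the strain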
Conditions: S. cerevisiae deletion strains, growth OD

Measured: normalized growth

CO/N=C(\C(=O)N[C@@H]1C(=O)N2C(C(=O)O)=C(COC(C)=O)CS[C@H]12)c1csc(N)n1
inactive: locus YAL021C, strain ccr4, hits give low values 0.961 | locus YAL026C, strain drs2, hits give low values 0.983 | locus YAL030W, strain snc1, hits give low values 0.983 | locus YBL061C, strain skt5, hits give low values 0.993 | locus YBR009C, strain hhf1, hits give low values 0.973 | locus YBR021W, strain FUR4, hits give low values 1 | locus YBR023C, strain chs3, hits give low values 1.02 | locus YBR171W, strain sec66, hits give low values 0.993 | locus YBR229C, strain ROT2, hits give low values 0.954 | locus YBR231C, strain swc5, hits give low values 0.975 | locus YBR279W, strain paf1, hits give low values 1 | locus YCL011C, strain gbp2, hits give low values 0.954 | locus YCL016C, strain dcc1, hits give low values 0.961 | locus YCL029C, strain bik1, hits give low values 0.998 | locus YCL061C, strain MRC1, hits give low values 0.964 | locus YCL069W, strain vba3, hits give low values 0.995 | locus YCR088W, strain abp1, hits give low values 0.985 | locus YDL005C, strain med2, hits give low values 0.992 | locus YDL035C, strain GPR1, hits give low values 0.959 | locus YDL040C, strain nat1, hits give low values 0.989 | locus YDL074C, strain BRE1, hits give low values 1.02 | locus YDL101C, strain DUN1, hits give low values 0.99 | locus YDL185W, strain tfp1, hits give low values 0.965 | locus YDL192W, strain arf1, hits give low values 0.982 | locus YDR001C, strain nth1, hits give low values 0.976 | locus YDR069C, strain doa4, hits give low values 0.996 | locus YDR101C, strain arx1, hits give low values 0.975 | locus YDR137W, strain rgp1, hits give low values 0.938 | locus YDR159W, strain sac3, hits give low values 0.985 | locus YDR162C, strain NBP2, hits give low values 0.954 | locus YDR195W, strain ref2 0.989 | locus YDR297W, strain sur2, hits give low values 0.986 | locus YDR318W, strain mcm21, hits give low values 0.996 | locus YDR334W, strain swr1, hits give low values 0.976 | locus YDR335W, strain msn5, hits give low values 0.992 | locus YDR388W, hits give low values 0.992 | locus YDR392W, strain spt3, hits give low values 0.896 | locus YDR502C, strain sam2, hits give low values 1 | locus YEL003W, strain gim4, hits give low values 1.02 | locus YEL037C, strain rad23, hits give low values 0.991 | locus YEL061C, strain CIN8 (second series), hits give low values 0.989 | locus YEL061C, strain CIN8, hits give low values 0.995 | locus YER015W, strain faa2, hits give low values 0.979 | locus YER016W, strain bim1, hits give low values 0.99 | locus YER110C, hits give low values 0.992 | locus YER111C, strain swi4, hits give low values 1 | locus YER155C, strain BEM2 (second series), hits give low values 0.965 | locus YER155C, strain BEM2, hits give low values 1 | locus YER167W, strain BCK2, hits give low values 1.02 | locus YFR010W, strain ubp6, hits give low values 0.97 | locus YGL078C, strain dbp3, hits give low values 0.998 | locus YGL086W, strain mad1, hits give low values 0.984 | locus YGL167C, strain pmr1, hits give low values 1.01 | locus YGL173C, strain kem1, hits give low values 1.01 | locus YGL227W, strain vid30, hits give low values 0.993 | locus YGL240W, strain doc1, hits give low values 0.996 | locus YGL248W, strain PDE1, hits give low values 1.02 | locus YGL253W, strain hxk2, hits give low values 1 | locus YGR135W, strain pre9, hits give low values 1.05 | locus YGR229C, strain SMI1, hits give low values 0.979 | locus YGR252W, strain gcn5, hits give low values 1.05 | locus YHR013C, strain ard1, hits give low values 0.94 | locus YHR027C, strain rpn1, hits give low values 0.987 | locus YHR030C, strain SLT2, hits give low values 0.988 and 1.01 | locus YHR079C, strain IRE1 (second series), hits give low values 0.998 | locus YHR079C, strain IRE1, hits give low values 0.992 | locus YHR094C, strain hxt1, hits give low values 0.994 | locus YHR129C, strain ARP1, hits give low values 0.99 | locus YHR142W, strain chs7, hits give low values 0.993 | locus YHR200W, strain rpn10, hits give low values 0.981 | locus YIL066C, strain RNR3, hits give low values 0.976 | locus YIL073C, strain SPO22, hits give low values 1.06 | locus YIL125W, strain kgd1, hits give low values 0.986 | locus YIR030C, strain dcg1, hits give low values 0.996 | locus YJL092W, strain hpr5, hits give low values 0.974 | locus YJL095W, strain BCK1 (second series), hits give low values 0.97 | locus YJL095W, strain BCK1, hits give low values 1.06 and 0.972 | locus YJL115W, strain asf1, hits give low values 0.968 | locus YJL129C, strain trk1, hits give low values 0.989 | locus YJL134W, strain LCB3, hits give low values 0.989 | locus YJL154C, strain vps35, hits give low values 0.968 | locus YJL164C, strain tpk1, hits give low values 0.975 | locus YJL166W, strain qcr8, hits give low values 1.01 | locus YJL168C, strain set2, hits give low values 0.991 | locus YJL187C, strain SWE1 (second series), hits give low values 1.01 | locus YJL187C, strain SWE1, hits give low values 0.984 | locus YJR043C, strain POL32, hits give low values 0.958 | locus YJR066W, strain TOR1, hits give low values 0.983 | locus YKL009W, strain mrt4, hits give low values 1.03 | locus YKL068W, hits give low values 0.986 | locus YKL085W, strain MDH1 (second series), hits give low values 0.994 | locus YKL085W, strain MDH1, hits give low values 0.994 | locus YKL160W, strain elf1, hits give low values 1.02 | locus YKL190W, strain CNB1, hits give low values 1 | locus YKR001C, strain vps1, hits give low values 0.992 | locus YKR026C, strain gcn3, hits give low values 0.964 | locus YKR091W, strain srl3, hits give low values 0.962 | locus YLL001W, strain dnm1, hits give low values 1.01 | locus YLL026W, hits give low values 0.996 | locus YLL041C, strain sdh2, hits give low values 1 | locus YLR027C, strain aat2, hits give low values 0.977 | locus YLR039C, strain RIC1, hits give low values 0.993 | locus YLR058C, strain SHM2, hits give low values 0.986 | locus YLR102C, strain apc9, hits give low values 0.997 | locus YLR113W, strain HOG1, hits give low values 0.99 | locus YLR221C, strain rsa3, hits give low values 1 | locus YLR258W, strain gsy2, hits give low values 0.974 | locus YLR262C, strain YPT6 (second series), hits give low values 1 | locus YLR262C, strain YPT6, hits give low values 0.954 | locus YLR268W, strain sec22, hits give low values 0.973 | locus YLR320W, strain mms22, hits give low values 0.96 | locus YLR330W, strain CHS5, hits give low values 0.988 | locus YLR342W, strain FKS1 (second series), hits give low values 0.995 | locus YLR342W, strain FKS1, hits give low values 0.994 | locus YLR357W, strain rsc2, hits give low values 1.03 | locus YLR370C, strain arc18, hits give low values 0.994 | locus YLR371W, strain rom2, hits give low values 0.994 | locus YLR384C, strain iki3, hits give low values 0.983 | locus YLR418C, strain cdc73, hits give low values 1.01 | locus YML016C, strain PPZ1, hits give low values 0.993 | locus YML032C, strain rad52, hits give low values 0.993 | locus YML120C, strain ndi1, hits give low values 0.989 | locus YML124C, strain tub3, hits give low values 0.993 | locus YMR058W, strain fet3, hits give low values 0.99 | locus YMR078C, strain ctf18, hits give low values 0.98 | locus YMR125W, strain sto1, hits give low values 1.02 | locus YMR129W, hits give low values 0.968 | locus YMR205C, strain PFK2, hits give low values 1 | locus YMR223W, strain ubp8, hits give low values 1.03 | locus YMR231W, strain pep5, hits give low values 0.999 | locus YMR307W, strain GAS1, hits give low values 1 | locus YNL067W, strain RPL9B, hits give low values 1.01 | locus YNL071W, strain lat1, hits give low values 0.989 | locus YNL128W, strain TEP1, hits give low values 0.996 | locus YNL183C, strain NPR1, hits give low values 0.91 | locus YNL209W, strain ssb2, hits give low values 0.99 | locus YNL233W, strain BNI4, hits give low values 1.03 | locus YNL248C, strain rpa49, hits give low values 0.977 | locus YNL250W, strain rad50, hits give low values 1.01 | locus YNL271C, strain bni1, hits give low values 1.01 | locus YNL298W, strain CLA4, hits give low values 0.989 | locus YNL307C, strain MCK1, hits give low values 0.994 | locus YNL322C, strain KRE1 (second series), hits give low values 0.971 | locus YNL322C, strain KRE1, hits give low values 1 | locus YNR049C, strain mso1, hits give low values 0.981 | locus YNR052C, strain pop2, hits give low values 0.992 | locus YOL006C, strain TOP1, hits give low values 1.15 | locus YOL012C, strain htz1 0.969 | locus YOL147C, strain pex11, hits give low values 1 | locus YOR001W, strain rrp6, hits give low values 1.01 | locus YOR061W, strain CKA2, hits give low values 0.976 | locus YOR069W, strain VPS5, hits give low values 0.988 | locus YOR070C, strain gyp1, hits give low values 0.995 | locus YOR080W, strain dia2, hits give low values 0.992 | locus YOR083W, strain WHI5, hits give low values 1.02 | locus YOR106W, strain vam3, hits give low values 0.997 | locus YOR136W, strain idh2, hits give low values 0.984 | locus YOR144C, strain elg1, hits give low values 0.99 | locus YOR184W, strain ser1, hits give low values 0.986 | locus YOR231W, strain MKK1, hits give low values 0.971 | locus YOR265W, strain rbl2, hits give low values 0.99 | locus YOR270C, strain vph1, hits give low values 1.05 | locus YOR290C, strain snf2, hits give low values 0.946 | locus YOR316C, strain cot1, hits give low values 0.984 | locus YPL051W, strain arl3, hits give low values 1.01 | locus YPL055C, strain LGE1, hits give low values 1.01 | locus YPL078C, strain atp4, hits give low values 0.968 | locus YPL106C, strain sse1, hits give low values 0.963 | locus YPL240C, strain hsp82, hits give low values 1.01 | locus YPL256C, strain CLN2, hits give low values 1 | locus YPR119W, strain clb2, hits give low values 0.991 | locus YPR141C, strain kar3, hits give low values 0.992 | locus YPR163C, strain tif3, hits give low values 0.988 | locus YPR167C, strain met16, hits give low values 0.998 | strain wtn01, hits give low values 0.999
